Assay outcomes: PubChem, several laboratories
VHR inh abs – DUSP3 (human) phosphatase inhibition | P51452 | recombinant VHR phosphatase, pNPP absorbance | inhibition, % at 13.3 µM | 0.52% of 290,000 active; in the data active = inhibition above about 50%
Target sequence (P51452 whole entry, looked up): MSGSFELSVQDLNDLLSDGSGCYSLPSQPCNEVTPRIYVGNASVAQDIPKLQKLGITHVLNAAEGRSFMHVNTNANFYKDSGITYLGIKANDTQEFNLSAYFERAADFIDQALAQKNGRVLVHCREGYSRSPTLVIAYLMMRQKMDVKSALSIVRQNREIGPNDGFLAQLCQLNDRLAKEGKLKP
Vc quorum ag – induces V. cholerae light production without autoinducers. V. cholerae BH1578 lux reporter, luminescence, 6 h. activation, % at 18.7 µM. 0.16% of 350,000 active; in the data active = activation mostly above about 9.7%, no sharp cut-off
SARS 3CLpro inh-1 – SARS-CoV 3CLpro protease inhibition; recombinant SARS-CoV 3CLpro, quenched FRET peptide cleavage; inhibition, % at 6 µM; 0.14% of 290,000 active; AID 1706; in the data active = inhibition above about 12%
PfHsp40 rescue – rescue of PfHsp40-mediated yeast toxicity | S. cerevisiae expressing PfHsp40, growth rescue, ATP luminescence | growth rescue, % at 12.5 µM | 0.68% of 340,000 active; in the data active = growth rescue above about 28%, passing the limit was not always enough;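 also: yeast W303a lacking pdr1 and pdr3 grown in galactose medium; growth measured after three days at 30 °C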
BJeLR viability – kills HRASV12-expressing BJeLR cells. 0.17% of 300,000 active. inhibition, % (no concentration beside the values). BJeLR (HRASV12) viability, CellTiter-Glo ATP luminescence, 48 h; in the data active = inhibition above about 50%
MazEF act – increases E. coli MazEF RNase cleavage of RNA; FAM/BHQ RNA-DNA oligo cleavage fluorescence, 5 h; activation, % at 20 µM; 0.32% of 350,000 active; AID 504720; in the data active = activation above about 50%
Target sequence (P0AE70 whole entry, looked up): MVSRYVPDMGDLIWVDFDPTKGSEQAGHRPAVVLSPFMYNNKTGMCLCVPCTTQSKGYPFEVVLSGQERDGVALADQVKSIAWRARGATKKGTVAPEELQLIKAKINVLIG
SARS 3CLpro inh-2 – confirmation of SARS coronavirus 3C-like protease inhibitors | inhibition, % at 6 µM | shares compounds with SARS 3CLpro inh-1 | AID 1879 | 36% of 380 active | QFRET protease activity assay, 3CLpro; in the data active = inhibition above about 13%
The depositor's hits bear a star; i = inactive; ? = inconclusive; . = no result shown. In the library only some 1.7% were active in any assay of this set; here they are far more common.

SMILES	VHR inh abs	Vc quorum ag	SARS 3CLpro inh-1	PfHsp40 rescue	BJeLR viability	MazEF act	SARS 3CLpro inh-2
Cc1ccc(Cl)cc1N1C(=O)CC(Sc2ccccc2N)C1=O (configuration not stated)	.	-5	.	.	.	-4	.
Cc1cc(C)n(C(=O)c2ccc(C)c(Br)c2)n1	10	i	14*	-2	5	-3	13*
N[C@@H](Cc1c[nH]c2ccccc12)c1nnc(SCc2ccccc2)o1	31	-2	-2	0	8	6	.
COc1ccc(/C=N/NC(=O)Cn2nnc3ccccc32)cc1OC	-13	0	12*	1	-26	8	16*
O=C(Nc1ccc(S(=O)(=O)Nc2ccccc2F)cc1)N1CCCCC1	6	0	-2	-1	-20	-10	.
COc1ccc2cc(C3(C)NC(=O)N(CC(=O)NCc4ccco4)C3=O)ccc2c1 (configuration not stated)	22	i	16*	0	-4	3	12*
CCCCCn1c(CN2CCN(Cc3ccccc3)CC2)nc2c1c(=O)[nH]c(=O)n2C	44	-2	13*	0	-3	4	2
CCOC(=O)c1ccc(NC(=O)c2ccccc2[N+](=O)[O-])cc1	-6	i	7	-1	-5	-1	.
CSc1ccccc1OCc1cc(C(=O)N(C)Cc2cnccn2)no1	-4	-1	14*	-1	-6	1	1
Cc1cccc(OCC(=O)Nc2ccc3nc(C)sc3c2)c1	-6	0	0	-1	4	20	.
O=[N+]([O-])/C=C/c1cn(Cc2ccccc2)c2ccccc12	13	i	13*	-1	0	10	-2
CCOC(=O)C1(C(=O)OCC)CCN(S(=O)(=O)c2ccccc2)CC1	.	8	.	0	.	8	.
O=C(NCc1ccco1)Nc1cccc([N+](=O)[O-])c1	21	i	2	-2	10	3	.
CC1CC(C)CN(CC(=O)NNC(=O)COc2ccc(Cl)cc2)C1 (configuration not stated)	.	-6	.	-1	.	-2	.
CCc1ccc(NC(=O)C2CCCN(S(=O)(=O)c3ccc4[nH]c(=O)ccc4c3)C2)cc1 (configuration not stated)	7	i	13*	0	-7	14	1
COc1cc2c(cc1OC)C(c1ccccc1)NCC2 (configuration not stated)	2	i	-1	2	-3	11	.
Cc1ccc(C(=O)N2CCC(N3CCC(C(=O)N4CCOCC4)CC3)CC2)cc1C	18	.	-5	-2	2	-6	.
O=C(Cn1nnc2ccccc21)c1ccc(Br)cc1	20	i	57*	1	13	7	55*
CC(=O)Nc1cc2c(cc1[N+](=O)[O-])-c1ccccc1C2=NO	.	i	.	1	.	4	.
CC(C)C[C@H](NC(=O)c1[nH]cnc1C(=O)N[C@@H](Cc1ccccc1)C(=O)OCc1ccccc1)C(=O)OC(C)(C)C	24	1	13*	-1	8	1	6
CCCC(=O)Oc1ccc2c(C)cc(=O)oc2c1	-4	0	17*	0	-4	0	24*
COc1cccc(C(C(=O)NCc2ccco2)N(Cc2ccco2)C(=O)Cn2nnc3ccccc32)c1 (configuration not stated)	-12	0	28*	-1	6	0	40*
O=C(O)c1ccc2ncsc2c1	22	0	17*	-1	4	3	38*
CC(C)c1ccc(S(=O)(=O)Nc2ccc(SC(F)F)cc2)cc1	30	0	13*	?	2	1	5
CCc1ccccc1N1C(=O)C2C3C=CC(CC3)C2C1=O (configuration not stated)	5	i	0	-1	5	8	.
CCOc1ccc(CC(=O)Nc2nccs2)cc1	22	-1	-10	0	-5	-12	.
CSc1cccc(NC(=O)Cc2ccccc2[N+](=O)[O-])c1	-3	-1	14*	-2	-4	10	6
CCC(C)(C)NC(=O)C(c1ccc(OC)cc1)N(CCOC)C(=O)CCC(=O)Nc1nccs1 (configuration not stated)	1	0	1	1	-1	0	.
